Among all 17,000 compounds or so, about 1,100 (6.5%) were called active.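 The calls were made as follows: active = z-score of -3 or lower, meaning strong loss of probe binding signal; inactive = the rest.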 Many of the other results were omitted from the sample, so actives are more common in it than they were.

Chain of Insulin-degrading enzyme (Homo sapiens) (P14735 42-1019 limits assumed): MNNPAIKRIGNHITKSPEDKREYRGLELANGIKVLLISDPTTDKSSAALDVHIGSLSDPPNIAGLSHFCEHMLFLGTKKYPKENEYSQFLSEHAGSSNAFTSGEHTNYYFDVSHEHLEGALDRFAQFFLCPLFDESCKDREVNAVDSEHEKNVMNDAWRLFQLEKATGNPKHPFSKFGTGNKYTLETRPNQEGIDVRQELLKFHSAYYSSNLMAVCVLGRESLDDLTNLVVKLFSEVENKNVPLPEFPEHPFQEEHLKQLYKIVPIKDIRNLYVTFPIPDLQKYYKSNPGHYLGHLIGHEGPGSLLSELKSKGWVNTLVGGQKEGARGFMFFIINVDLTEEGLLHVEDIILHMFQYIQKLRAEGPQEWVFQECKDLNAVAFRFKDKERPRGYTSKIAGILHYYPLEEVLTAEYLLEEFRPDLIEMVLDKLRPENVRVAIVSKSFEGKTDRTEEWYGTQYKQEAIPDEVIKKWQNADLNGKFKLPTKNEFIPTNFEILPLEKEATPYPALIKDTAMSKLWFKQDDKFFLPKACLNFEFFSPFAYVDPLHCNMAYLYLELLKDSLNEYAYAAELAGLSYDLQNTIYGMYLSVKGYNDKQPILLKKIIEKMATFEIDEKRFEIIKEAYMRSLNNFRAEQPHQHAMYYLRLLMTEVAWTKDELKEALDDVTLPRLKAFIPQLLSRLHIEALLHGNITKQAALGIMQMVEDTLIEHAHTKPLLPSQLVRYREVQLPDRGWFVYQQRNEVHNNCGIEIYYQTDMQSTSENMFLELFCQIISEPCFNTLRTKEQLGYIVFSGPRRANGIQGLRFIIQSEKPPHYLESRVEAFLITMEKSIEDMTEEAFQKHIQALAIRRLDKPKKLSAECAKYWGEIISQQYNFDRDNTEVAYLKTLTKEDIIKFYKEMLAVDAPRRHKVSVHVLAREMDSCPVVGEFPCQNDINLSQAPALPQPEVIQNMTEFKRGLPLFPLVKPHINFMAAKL

This experiment has as its target Insulin-degrading enzyme (Homo sapiens) (UniProt P14735). Briefly: exo-site inhibitors of human IDE, primary screen, biochemical, fluorescence anisotropy, probe displacement (AID 1259349).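 Also: His-tagged human IDE residues 42-1019 made in E. coli with 30 nM FL-6b probe.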 Particulars: purified IDE, FL-6b probe fluorescence polarization; at 20 µM; active compounds read low.
With `O=C(Cc1ccccn1)N1CCCCN2[C@H](C1)[C@H](c1ccc(-c3ccccc3F)cc1)[C@@H]2CO`, the z-score is -1.94 (inactive). The figure for `O=C(Cc1ccccc1)N1CCCCN2[C@H](CO)[C@H](c3ccc(C#Cc4ccccc4)cc3)[C@H]2C1` is -1.93 (inactive); for `O=C(Cc1ccccn1)N1CCCCN2[C@@H](CO)[C@@H](c3ccc(C#Cc4ccccc4)cc3)[C@@H]2C1` it is -6.91 (active); for `COC(=O)[C@@H]1[C@@H](CO)[C@@H]2Cn3c(ccc(-c4cccc(C(=O)N(C)C)c4)c3=O)[C@H]1N2C(=O)NC(C)C` it is -0.64 (inactive). On to `O=C(Cc1ccncc1)N1CCCCN2[C@@H](CO)[C@H](c3ccc(C#CC4(O)CCCC4)cc3)[C@@H]2C1`, for which the z-score was 1.31 (inactive).
